Compound activity deposited in PubChem by National Center for Advancing Translational Sciences (NCATS).
ATXN2 expr inh: Primary qHTS for Inhibitors of ATXN expression | HEK-293 ATXN2-luciferase reporter, luminescence, 24 h | Potency, µM (highest dose often 57 µM), without a hit: top-dose activity change, negative = inhibition, most hits filed as inhibitors | 360,000 compounds, 0.72% hits | AID 1745845, 2022; also: % is scaled to controls: 0 for no effect and ±100 for the full control effect; nearly all actives have a fitted effect of over 55% in size
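ATXN2-luciferase reporter cells (luciferase flanked by upstream and downstream ATXN2 gene portions) were treated 24 h at 37 °C with compounds at up to 57 uM. SteadyGlo luminescence gave expression; GF-AFC fluorescence gave viability.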
S2 tox: Viability Counterscreen for Primary qHTS for Inhibitors of ATXN expression; AID 651635, 2014; S2 cells (HEK-293 line with an ATXN2-luciferase reporter) viability, CellTiter-Fluor protease fluorescence, 24 h; Potency, µM (series often up to 56.7 µM), usual class: cytotoxic; 400,000 compounds, 0.49% hits; also: nearly all actives have a fitted effect of over 40% in size
DT40 TDP1 CPT: qHTS for Inhibitors of human tyrosyl-DNA phosphodiesterase 1 (TDP1): qHTS in cells in presence of CPT | Potency, µM (highest dose often 46.2 µM), inactives show top-dose activity change, negative = growth inhibition, most hits filed as inhibitors | chicken DT40 Tdp1-/-;hTDP1 cells + 20 nM CPT, ATP luminescence, 48 h | 420,000 compounds, 12% hits; also: % is scaled to controls: 0 for no effect and ±100 for the full control effect; nearly all actives have a fitted effect of over 55% in size
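Cell growth measured by CellTiter-Glo luminescence after a minimum 48 h, 37 C compound exposure with 20 nM CPT in Tdp1-knockout DT40 cells stably expressing hTDP1, seeded 400/well; qHTS titration format.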
TGFb inhibitor: qHTS for Inhibitors of TGF-b | HepG2 CAGA-GFP TGF-b/SMAD3 reporter, GFP fluorescence, 18 h; TGF-beta stimulated, 500 pg/mL final | 410,000 compounds, 1.2% hits | AID 588855, 2011 | Potency, µM (doses to about 46.1 µM), without a hit: top-dose activity, negative = inhibition, most hits filed as inhibitors; also: % is scaled to controls: 0 for no effect and ±100 for the full control effect; nearly all actives have a fitted effect of over 65% in size
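Cell-based qHTS in HEPG2 carrying a CAGA-GFP Smad reporter; compounds added before 500 pg/mL final TGF-beta, 18 h incubation at 37 degrees C, GFP fluorescence quantified per cell by imaging cytometry.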
TDP1 cell noCPT: qHTS for Inhibitors of human tyrosyl-DNA phosphodiesterase 1 (TDP1): qHTS in cells in absence of CPT; DT40 Tdp1-/- hTDP1 cells, no CPT, ATP luminescence, 48 h; Potency, µM (titrated, usually from 46.2 µM), inactives show at the top dose activity change, negative = growth inhibition, hits mostly inhibitors; 420,000 compounds, 15% hits; AID 686978, 2013; also: % is scaled to controls: 0 for no effect and ±100 for the full control effect; nearly all actives have a fitted effect of over 55% in size
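Cells were dispensed at 400 per well, compounds added by pin tool, plates incubated ≥48 hr at 37 °C, then CellTiter-Glo added for 30 min at room temperature before luminescence reading. Line: DT40 Tdp1-/- complemented with hTDP1; camptothecin omitted.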
HepG2 tox: qHTS for Inhibitors of TGF-b: Cytotox Counterscreen; HepG2 CAGA-GFP viability, ATP luminescence, 18 h; Potency, µM (highest dose often 46.1 µM), for the others: at the highest dose activity change, negative = cytotoxicity, hits mostly cytotoxic; 410,000 compounds, 0.76% hits; AID 588856, 2011
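CellTiter-Glo luminescence gave cytotoxicity after 18 hours at 37 degrees C. The cells were HepG2 CAGA-GFP in 1% FBS DMEM, stimulated with 500 pg/mL TGF-beta after compound addition. %Activity was normalised to no-cell wells (complete cell-killing) and DMSO (no toxicity), and curves were fitted and classified.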
* = called active by the depositor; i = inactive; ? = inconclusive; / = no result given; [ ] = remark or other dose. Hits are enriched below; roughly 17% of the tested compounds scored in any of these assays. Calls follow the shape of the dose curve; as a rule, active = well fitted curve in the direction sought with a large enough effect; inconclusive = small, poorly fitted or top-dose-only effect, or another doubt; inactive = no such curve, though single readings can be large; an effect the other way counts as inactive or inconclusive. Potency is read from the fitted curve at half-maximal effect.

SMILES | ATXN2 expr inh | S2 tox | DT40 TDP1 CPT | TGFb inhibitor | TDP1 cell noCPT | HepG2 tox
COc1cc2cnc(-c3ccccc3)c(C(=O)c3ccc(OCc4ccccc4)cc3)c2cc1OC | 7.1% | i | ? | ? | ? | -18.2%
O=c1n(Cc2ccc([N+](=O)[O-])cc2)c2ccccc2c2nc(-c3ccccc3)nn12 | / | / | 7.31µM* | 19.3% | ? | -9.4%
Cc1ccc(C(O)c2ccncc2)cc1 (centres undefined) | -8.0% | i | ? | 11.7% | ? | -13.6%
COc1ccc2[nH]c3c(c2c1)CCN1C(=O)C(CC(=O)NCC24CC5CC(CC(C5)C2)C4)C[C@H](C(=O)N2CCCCC2)[C@@]31C (some centres undefined) | 8.7% | i | ? | ? | 18.4µM* | -0.1%
CN(C)c1ccc(/C=C/c2ccnc3ccccc23)cc1O | / | / | 11.2µM* | 97.7% | 10µM* | -49.7%
Clc1ccc2nc(-c3ccccc3)c(Cc3ccsc3)n2c1 | 21.5% | i | -5.4% | -25.6% | ? | -4.0%
CC(C)c1ccc(S(=O)(=O)/N=C2\C=C(NS(=O)(=O)c3ccccc3)C(=O)c3ccccc32)cc1 | -5.4% | ? | ? | ? | ? | -45.6%
Cc1cccc(-c2nnc(SCc3cc(=O)c4cccc(Cl)c4[nH]3)n2C)c1 | ? | ? | 23.1µM* | ? | 16.4µM* | -36.6%
COc1ccc(-n2cnc(=S)[nH]c2=S)cc1 | 23.0% | i | 0.581µM* | ? | 0.326µM* | -51.3%
OC[C@@H](O)[C@H](O)[C@H](O)[C@@H](O)CO | 13.5% | i | -12.7% | / | -1.2% | /
COCCNC(=S)N/N=C(\C)c1ccc(Cl)c(Cl)c1Cl | -23.8% | i | 4.11µM* | ? | 4.61µM* | 8.1%
O=C(Cc1c[nH]c2ccccc12)Nc1nc2ccccc2[nH]1 | 30.3% | i | -13.3% | 4.2% | -18.0% | -12.3%
CSc1ccccc1C(=O)C1CCCN(C(=O)c2ccc(N3CCOCC3)cc2)C1 (centres undefined) | 3.6% | i | ? | 1.5% | ? | 3.4%
CCOc1ccc(N(CC(=O)NCCSCc2ccc(Cl)cc2)S(C)(=O)=O)cc1 | / | i | ? | -6.4% | ? | -13.2%
COc1cc(/C=N/NC(=S)NCc2ccco2)cc(OC)c1OC | 9.9% | i | 16.4µM* | 7.0% | ? | -23.2%
COc1ccc(C(=O)NCCNc2ccc([N+](=O)[O-])cc2)cc1 | / | ? | -26.1% | -0.9% | ? | -0.5%
CCOC(=O)C1CCCCN1S(=O)(=O)c1csc(C(N)=O)c1 (centres undefined) | / | / | -7.0% | 0.9% | -5.8% | -13.4%
C/C(=N\Nc1nnc(-c2ccccc2)c(-c2ccccc2)n1)c1cccc([N+](=O)[O-])c1 | -6.9% | i | 7.31µM* | -10.4% | 8.2µM* | 4.2%
CCCc1nn(C)c2c(=O)[nH]c(-c3cc(S(=O)(=O)Nc4ccc(NC(C)=O)cc4)ccc3OCC)nc12 | / | i | 10.3µM* | -12.4% | ? | -30.2%
O=c1c2ccccc2sn1-c1cc(S(=O)(=O)N2CCOCC2)ccc1N1CCCCC1 | / | / | 2.51µM* | 0.6% | 5.62µM* | -0.7%
O=[N+]([O-])c1ccc2c(c1)C=CC2 | / | / | ? | -2.8% | ? | 9.0%
O=C(COC(=O)c1cc(-c2cccs2)nc2ccccc12)c1ccccc1 | 0.9% | i | ? | 3.6% | ? | -15.0%
CC1(C)CC(NNCCC#N)=CC(=[N+]2CCCC2)C1 | -22.3% | i | ? | -2.9% | ? | -13.9%
CCOC(=O)N1CCN(C(=O)COC(=O)c2cc(C)ccc2C)CC1 | 1.2% | i | -0.4% | 1.9% | -12.1% | 2.5%
COC(=O)c1ccc(CN2C(=O)c3ccccc3C2=O)cc1 | -21.3% | i | 5.0% | -4.9% | 0.4% | -0.3%
SMILES | ATXN2 expr inh | S2 tox | DT40 TDP1 CPT | TGFb inhibitor | TDP1 cell noCPT | HepG2 tox
c1coc(-c2nc3ccccn3c2Nc2ccc3c(c2)OCCO3)c1 | 0.4% | ? | ? | -21.7% | -91.5% | -46.1%
N#CC1(C#N)C(C(N)=O)C1c1ccccc1 (centres undefined) | -0.7% | i | 4.8% | 14.4% | ? | -3.8%
COc1cccc(CC(=O)Nc2c(C(=O)N3CCN(c4ccccc4F)CC3)oc3ccccc23)c1 | / | / | 5.8µM* | 9.2% | 4.61µM* | 0.9%
C/C(=N\NC(=S)NCc1ccccc1)c1ccc2c(c1)OCCO2 | / | i | 16.4µM* | ? | 23.1µM* | -39.2%
COc1cccc(CNc2nc3cc(-c4ccc(F)cc4)sc3c(=O)n2C)c1OC | -6.5% | i | 25.9µM* | -2.1% | 16.4µM* | -25.8%
Cn1nc(C(=O)NCC(=O)Nc2ccc(F)c(F)c2)ccc1=O | / | i | -7.9% | -10.1% | 2.0% | 3.7%
Cc1ccc(C)c(N2CCN(C(=O)c3ccc4nsnc4c3)CC2)c1 | -34.5% | i | 11.6µM* | -24.4% | 13µM* | -18.6%
Cc1c(N)cccc1C(F)(F)F | 22.1% | i | / | / | / | /
O=C(O)/C=C/C(=O)Nc1c(F)cccc1F | -16.5% | ? | 8.5% | -6.6% | 0.7% | 10.2%
COc1ccc(NC(=O)Nc2nnc(N(C)C3CCCCC3)s2)c(OC)c1 | / | / | ? | 11.2µM* | ? | -104.2%
COc1ccc(C2=Nc3ccc(OC(F)(F)F)cc3NC(c3cccnc3)=N2)cc1 | 0.0% | ? | 10.3µM* | 19.2% | 6.51µM* | -17.0%
